Measured values: PubChem BioAssay (Tox21)
Results filed as inconclusive are left out. Where a call stands in place of a potency, no number is given. The source made the active and inactive calls. Unless noted, the call rests on the fitted dose curve.

Legend:
[1] = Nuclear factor erythroid 2-related factor 2/antioxidant responsive element (Nrf2/ARE) small molecule agonists: qHTS cell viability counter screen in human keratinocytes (AID 1919968; active means well fitted curve in the direction sought with a large enough effect in the repeat runs; an effect the other way counts as inactive or inconclusive; further: nearly all actives have a fitted effect of over 55% in size)
Procedure, shortened: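 Seed 1,500 KeratinoSens cells per well, then incubate 5 h at 37 C/5% CO2. Add compounds in DMSO and incubate 23 h. Add CellTiter-Fluor, wait 1 h and read fluorescence.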

[2] = Nuclear factor erythroid 2-related factor 2/antioxidant responsive element (Nrf2/ARE) small molecule agonists: luciferase reporter gene qHTS assay in human keratinocytes (AID 1919969); further: nearly all actives have a fitted effect of over 35% in size; further: potency means the concentration at half of the fitted maximal effect
[3] = molecular target: Gonadotropin-releasing hormone receptor (Homo sapiens) (UniProt P30968); test: Human gonadotropin-releasing hormone receptor (GnRHR) small molecule agonists, calcium flux assay in GnRHR-HEK293 cells (AID 1920063); further: nearly all actives have a fitted effect of over 35% in size
Sequence of Gonadotropin-releasing hormone receptor (Homo sapiens) (P30968 whole entry, looked up): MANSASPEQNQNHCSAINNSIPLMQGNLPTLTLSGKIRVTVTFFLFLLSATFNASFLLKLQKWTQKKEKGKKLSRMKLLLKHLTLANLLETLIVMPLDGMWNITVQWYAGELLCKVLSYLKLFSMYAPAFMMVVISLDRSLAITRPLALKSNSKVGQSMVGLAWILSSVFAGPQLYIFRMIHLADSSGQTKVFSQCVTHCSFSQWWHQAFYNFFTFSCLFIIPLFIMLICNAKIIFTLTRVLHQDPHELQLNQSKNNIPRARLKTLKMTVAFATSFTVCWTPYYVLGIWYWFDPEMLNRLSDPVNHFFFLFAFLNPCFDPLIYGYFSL
Procedure, shortened: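 Cells: HEK293 stably expressing human GnRHR. Steps: overnight (18 h) culture, 1 h calcium dye loading at 37 C, compound addition, kinetic fluorescence read at 480/540 nm. Each compound tested at 15 concentrations in triplicate.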

[4] = molecular target: KiSS-1 receptor (Homo sapiens) (UniProt Q969F8); test: Human kisspeptin (KISS1R) small molecule agonists, calcium flux assay in KISS1R-HEK293 cells (AID 1920064; active means well fitted curve in the direction sought with a large enough effect in the repeat runs; an effect the other way counts as inactive or inconclusive)
Sequence of KiSS-1 receptor (Homo sapiens) (Q969F8 whole entry, looked up): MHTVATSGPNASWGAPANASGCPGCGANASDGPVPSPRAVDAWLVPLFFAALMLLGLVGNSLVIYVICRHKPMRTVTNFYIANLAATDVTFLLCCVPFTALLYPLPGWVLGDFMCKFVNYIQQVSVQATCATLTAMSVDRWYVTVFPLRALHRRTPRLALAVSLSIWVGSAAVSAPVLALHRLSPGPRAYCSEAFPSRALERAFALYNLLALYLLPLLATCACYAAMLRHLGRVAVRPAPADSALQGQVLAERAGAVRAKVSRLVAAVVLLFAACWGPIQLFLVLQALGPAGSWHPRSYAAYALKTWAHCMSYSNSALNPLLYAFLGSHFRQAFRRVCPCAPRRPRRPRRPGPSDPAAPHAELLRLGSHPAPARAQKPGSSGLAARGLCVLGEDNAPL
Procedure, shortened: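 Cells plated and incubated 18 h; dye added, 1 h at 37 C; compounds in DMSO pinned in; signal read at 480/540 nm every second for 3 min. Each compound tested at 15 concentrations in triplicate.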

[5] = G protein-coupled receptor (GPCR) small molecule agonists, calcium flux assay: HEK293 wild type cell line counter screen (AID 1920065)
Procedure, shortened: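 Counter-screen of the Tox21 10K library for non-specific calcium release: dye-loaded cells received compounds in DMSO and were monitored by kinetic fluorescence (480/540 nm, 3 min). Fifteen concentrations, run in triplicate.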

[6] = p53 small molecule agonists, cell-based qHTS assay with human liver microsomes (AID 1963577);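 further: p53 response element beta-lactamase reporter cells with liver microsomes plus NADPH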
Procedure, shortened: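 In this qHTS, p53 response-element beta-lactamase cells receive test compound together with a microsome/NADPH activating system (0.5 mg/mL final each) and are incubated 16 h at 37 C before LiveBLAzer fluorescence detection.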

[7] = p53 small molecule agonists, cell-based qHTS assay with rat liver microsomes (AID 1963578)
Procedure, shortened: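 Agonist mode in p53RE-bla reporter cells, with compounds co-incubated 16 h at 37 C alongside 0.5 mg/mL rat liver microsomes and 0.5 mg/mL NADPH (final), followed by a 2 h LiveBLAzer detection step.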

[8] = p53 small molecule agonists, cell-based qHTS assay with human liver microsomes: qHTS cell viability counter screen (AID 1963579); further: nearly all actives have a fitted effect of over 45% in size
Procedure, shortened: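 Metabolically activated exposure: compounds, human liver microsomes and NADPH (0.5 mg/mL final apiece) were added to p53RE-bla cells seeded 5 h earlier, left 16 h at 37 C, and then assessed for viability by CellTiter-Glo luminescence.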

[9] = p53 small molecule agonists, cell-based qHTS assay: qHTS cell viability counter screen (AID 1963581); further: nearly all actives have a fitted effect of over 45% in size
Procedure, shortened: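 Cells: HCT-116 with p53 response element-driven beta-lactamase. Treatment: 16 h, 37 C, compounds in DMSO. Read: CellTiter-Glo luminescence after 30 min RT.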

[10] = molecular target: 5-hydroxytryptamine receptor 2A (Homo sapiens) (UniProt P28223); test: 5-hydroxytryptamine receptor 2A (HTR2A) small molecule antagonists, cell-based qHTS assay (AID 1963586); further: nearly all actives have a fitted effect of over 45% in size
Sequence of 5-hydroxytryptamine receptor 2A (Homo sapiens) (P28223 whole entry, looked up): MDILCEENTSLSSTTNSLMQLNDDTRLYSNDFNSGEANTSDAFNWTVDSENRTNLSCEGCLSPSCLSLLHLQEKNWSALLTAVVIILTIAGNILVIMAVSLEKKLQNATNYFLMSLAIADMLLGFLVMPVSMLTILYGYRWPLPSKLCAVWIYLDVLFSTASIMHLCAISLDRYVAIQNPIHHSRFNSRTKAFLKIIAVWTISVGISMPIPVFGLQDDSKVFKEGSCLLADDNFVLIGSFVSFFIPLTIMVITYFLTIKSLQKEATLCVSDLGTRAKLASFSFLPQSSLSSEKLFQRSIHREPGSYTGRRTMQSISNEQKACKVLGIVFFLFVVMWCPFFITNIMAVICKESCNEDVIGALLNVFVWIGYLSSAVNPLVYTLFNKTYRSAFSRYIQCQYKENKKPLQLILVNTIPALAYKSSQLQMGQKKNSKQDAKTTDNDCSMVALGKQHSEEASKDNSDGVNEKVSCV
Procedure, shortened: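 Antagonist-mode intracellular calcium assay: DOI (4 nM) added after 5 min compound pre-incubation at room temperature to dye-loaded HTR2A-CHO cells. Fluorescence followed for 3 min, sampled every second.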

[11] = molecular target: 5-hydroxytryptamine receptor 2A (Homo sapiens) (UniProt P28223); test: 5-hydroxytryptamine receptor 2A (HTR2A) small molecule agonists, cell-based qHTS assay (AID 1963587); further: nearly all actives have a fitted effect of over 30% in size
Procedure, shortened: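 CHO cells stably expressing human HTR2A, plated 18 h, loaded with calcium dye 1 h at 37 C. Agonist mode: compounds added and intracellular calcium fluorescence recorded kinetically for 2 min at 1 sec intervals.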

[12] = molecular target: Muscarinic acetylcholine receptor M1 (Homo sapiens) (UniProt P11229); test: Cholinergic receptor muscarinic 1 (CHRM1) small molecule antagonists, cell-based qHTS assay (AID 1963588); further: nearly all actives have a fitted effect of over 40% in size
Sequence of Muscarinic acetylcholine receptor M1 (Homo sapiens) (P11229 whole entry, looked up): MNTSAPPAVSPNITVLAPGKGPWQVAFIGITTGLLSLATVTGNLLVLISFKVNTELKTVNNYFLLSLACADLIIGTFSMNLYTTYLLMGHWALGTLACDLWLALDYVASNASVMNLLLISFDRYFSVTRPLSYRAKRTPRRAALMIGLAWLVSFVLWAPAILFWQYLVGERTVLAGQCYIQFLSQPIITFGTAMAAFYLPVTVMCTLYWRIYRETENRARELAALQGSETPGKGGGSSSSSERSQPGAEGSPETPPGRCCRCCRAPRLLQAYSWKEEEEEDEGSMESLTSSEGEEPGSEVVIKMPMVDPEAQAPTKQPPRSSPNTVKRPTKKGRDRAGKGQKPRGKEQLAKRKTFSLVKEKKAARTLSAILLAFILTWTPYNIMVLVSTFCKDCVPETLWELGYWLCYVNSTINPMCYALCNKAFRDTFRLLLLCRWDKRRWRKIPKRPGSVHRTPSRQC
Procedure, shortened: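 CHRM1-CHO calcium-flux assay, antagonist mode. Cells were seeded 18 h, dye-loaded 1 h at 37 C and given compound for 5 min at RT, then acetylcholine was added at 50nM. FDSS fluorescence was read 3 min; 15 concentrations, three runs.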

[13] = molecular target: Muscarinic acetylcholine receptor M1 (Homo sapiens) (UniProt P11229); test: Cholinergic receptor muscarinic 1 (CHRM1) small molecule agonists, cell-based qHTS assay (AID 1963589); further: nearly all actives have a fitted effect of over 35% in size
Procedure, shortened: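 Agonist-mode qHTS in CHO cells stably carrying human muscarinic M1. Intracellular calcium is tracked by fluorescence every second after compound transfer; each compound runs at 15 concentrations in three independent runs.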

[14] = cAMP Responsive Elements (CRE) small molecule agonists, cell-based qHTS assay (AID 1963590)
Procedure, shortened: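 Agonist mode qHTS in CRE-bla HEK 293T cells: compounds dosed from DMSO for 3 h at 37 C/5% CO2, followed by LiveBLAzer B/G FRET substrate for 2 h at room temperature.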

[15] = cAMP Responsive Elements (CRE) small molecule antagonists, cell-based qHTS assay (AID 1963591; active means well fitted inhibition curve with a large enough effect in the signal ratio in the repeat runs, not every such curve was filed as active; the % refers to the signal ratio)
Procedure, shortened: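 Antagonist mode: test compounds are co-incubated with the adenylyl cyclase activator NKH477 (0.25 uM final) on CRE-bla HEK293T cells for 3 h at 37 °C, followed by LiveBLAzer substrate loading.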

[16] = molecular target: Beta-2 adrenergic receptor (Homo sapiens) (UniProt P07550); test: Adrenergic beta2 receptor (ADRB2) small molecule antagonists, cell-based qHTS assay (AID 1963592); further: series mostly up to about 92 µM; nearly all actives have a fitted effect of over 50% in size
Sequence of Beta-2 adrenergic receptor (Homo sapiens) (P07550 whole entry, looked up): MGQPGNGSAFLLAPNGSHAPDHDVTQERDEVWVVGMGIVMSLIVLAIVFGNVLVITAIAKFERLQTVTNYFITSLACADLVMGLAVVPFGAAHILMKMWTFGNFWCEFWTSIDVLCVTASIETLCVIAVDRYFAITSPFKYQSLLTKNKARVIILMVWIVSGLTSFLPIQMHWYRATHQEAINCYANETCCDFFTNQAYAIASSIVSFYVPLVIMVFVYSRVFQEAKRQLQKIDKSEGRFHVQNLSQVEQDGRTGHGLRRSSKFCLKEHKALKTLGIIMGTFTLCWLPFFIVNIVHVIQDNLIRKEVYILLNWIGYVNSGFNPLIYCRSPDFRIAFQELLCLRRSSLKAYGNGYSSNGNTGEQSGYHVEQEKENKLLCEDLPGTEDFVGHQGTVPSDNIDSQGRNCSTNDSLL
Procedure, shortened: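 Cells (CHO, stable ADRB2 overexpression) incubated 18-20hr at 37C; compounds added from DMSO; agonist mix (1nM isoproterenol, 100uM IBMX, 25uM Ro-20-1724) added; 0.5hr RT; d2-cAMP and anti-cAMP-cryptate added; 1hr RT; 665/615 nm read.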

[17] = molecular target: Beta-2 adrenergic receptor (Homo sapiens) (UniProt P07550); test: Adrenergic beta2 receptor (ADRB2) small molecule agonists, cell-based qHTS assay (AID 1963593);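 further: CHO cells stably overexpressing human ADRB2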
Procedure, shortened: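 CHO cells stably over-expressing ADRB2 were plated overnight at 37C, then dosed with compounds plus a stimulation mix containing 100uM IBMX and 25uM Ro-20-1724 for 0.5hr at room temperature. cAMP was measured by HTRF competition, 1hr.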

[18] = molecular target: D(2) dopamine receptor (Homo sapiens) (UniProt P14416); test: Dopamine D2 receptor (DRD2) small molecule agonists, cell-based qHTS assay (AID 1963594); further: nearly all actives have a fitted effect of over 35% in size
Sequence of D(2) dopamine receptor (Homo sapiens) (P14416 whole entry, looked up): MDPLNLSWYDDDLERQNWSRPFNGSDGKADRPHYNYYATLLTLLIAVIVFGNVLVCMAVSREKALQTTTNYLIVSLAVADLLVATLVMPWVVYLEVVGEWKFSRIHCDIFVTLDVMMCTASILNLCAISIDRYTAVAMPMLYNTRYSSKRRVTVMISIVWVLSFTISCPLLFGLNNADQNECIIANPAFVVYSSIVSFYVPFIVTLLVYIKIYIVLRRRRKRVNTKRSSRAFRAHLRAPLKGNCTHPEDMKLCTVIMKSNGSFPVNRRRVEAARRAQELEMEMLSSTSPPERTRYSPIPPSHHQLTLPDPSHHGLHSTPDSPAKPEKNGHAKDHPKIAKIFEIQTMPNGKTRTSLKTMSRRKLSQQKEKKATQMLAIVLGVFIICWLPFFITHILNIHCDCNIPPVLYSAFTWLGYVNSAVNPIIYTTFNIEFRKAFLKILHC
Procedure, shortened: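 HEK293 cells stably expressing human DRD2, pre-treated with PDE inhibitor Ro20-1724 (0.1 mM final) and compound 10 min at room temperature, then stimulated with NKH477 (200nM […]) for 30 min. cAMP read by HTRF (665/620 nm).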

[19] = molecular target: D(2) dopamine receptor (Homo sapiens) (UniProt P14416); test: Dopamine D2 receptor (DRD2) small molecule antagonists, cell-based qHTS assay (AID 1963595; active means well fitted inhibition curve with a large enough effect in the signal ratio in the repeat runs, with a control signal flat; the % refers to the signal ratio)
Procedure, shortened: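 HTRF cAMP read-out at 665 and 620 nm emission (340 nm excitation). Antagonist mode: compounds were tested against 12 nM quinpirole in DRD2-HEK293 cells, with 200 nM NKH477 raising cAMP and 0.1 mM Ro20-1724 blocking its breakdown.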

[20] = p53 small molecule agonists, cell-based qHTS assay (AID 1963582; active means well fitted activation curve with a large enough effect in the signal ratio in the repeat runs, not every such curve was filed as active; the % refers to the signal ratio)
Procedure, shortened: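 Quantitative HTS in p53RE-bla cells: after a 5 h settling period, compounds delivered in DMSO were left on cells for 16 h at 37 C, and reporter induction was measured as fluorescence following 2 h substrate loading.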

SMILES | Potency [1] | Potency [2] | Potency [3] | Potency [4] | Potency [5] | Potency [6] | Potency [7] | Potency [8] | Potency [9] | Potency [10] | Potency [11] | Potency [12] | Potency [13] | Potency [14] | Potency [15] | Potency [16] | Potency [17] | Potency [18] | Potency [19] | Potency [20]
O=C(O)/C=C/c1ccc(Cn2ccnc2)cc1 | inactive | inactive | inactive | inactive | inactive | inactive | inactive | inactive | inactive | inactive | inactive | inactive | inactive | inactive | inactive | inactive | inactive | inactive | inactive | –
CCN(CC)CC(=O)OCC(=O)[C@@]1(O)CC[C@H]2[C@@H]3CCC4=CC(=O)CC[C@]4(C)[C@H]3[C@@H](O)C[C@@]21C | inactive | inactive | inactive | inactive | inactive | inactive | inactive | inactive | inactive | inactive | inactive | inactive | inactive | – | inactive | inactive | inactive | – | inactive | inactive
C[Si](C)(C)Cl | inactive | inactive | inactive | inactive | inactive | inactive | inactive | inactive | inactive | inactive | inactive | – | inactive | inactive | inactive | inactive | inactive | inactive | – | inactive
CCCCCCc1ccc(-c2ccc(C#N)cc2)cc1 | inactive | 13.4 µM (active) | inactive | inactive | inactive | inactive | inactive | inactive | inactive | – | inactive | inactive | inactive | inactive | – | inactive | inactive | inactive | inactive | inactive
CC(C)(O)Cc1ccccc1 | inactive | inactive | inactive | inactive | inactive | inactive | inactive | inactive | inactive | inactive | inactive | inactive | inactive | inactive | inactive | – | inactive | inactive | inactive | inactive
O=C(CCN1CCN(CCO)CC1)N1c2ccccc2Sc2ccc(C(F)(F)F)cc21 | inactive | inactive | inactive | inactive | inactive | inactive | inactive | inactive | – | inactive | inactive | inactive | inactive | inactive | inactive | inactive | inactive | inactive | inactive | inactive
CC1=C(O)C(=O)OC1C (configuration not stated) | inactive | inactive | inactive | inactive | inactive | inactive | inactive | inactive | inactive | inactive | inactive | – | inactive | inactive | inactive | inactive | inactive | inactive | – | inactive
CC1CNCC(C)O1 (configuration not stated) | inactive | inactive | inactive | inactive | inactive | inactive | inactive | inactive | inactive | inactive | inactive | – | inactive | inactive | inactive | inactive | inactive | inactive | inactive | inactive
O=S(=O)(O)CCCN1CCOCC1 | inactive | inactive | inactive | inactive | inactive | inactive | inactive | inactive | inactive | inactive | inactive | inactive | inactive | inactive | inactive | inactive | inactive | inactive | inactive | –
CNC(=O)NC | inactive | inactive | inactive | inactive | inactive | inactive | inactive | inactive | inactive | inactive | – | inactive | inactive | inactive | inactive | inactive | – | inactive | – | inactive
CC(C)=CCCC(C)CCOC(=O)C(C)C (configuration not stated) | inactive | inactive | inactive | inactive | inactive | inactive | inactive | inactive | – | inactive | inactive | inactive | inactive | inactive | inactive | inactive | inactive | inactive | inactive | inactive
O=C(O)c1cccc(C[C@@H]2COc3ccc(OCc4nc5cc(F)ccc5s4)cc3[C@@H]2O)c1 | inactive | inactive | inactive | inactive | inactive | inactive | inactive | inactive | inactive | inactive | inactive | inactive | inactive | inactive | inactive | – | inactive | inactive | inactive | inactive
O=S(=O)(O)CCS | inactive | inactive | inactive | inactive | inactive | inactive | inactive | inactive | inactive | – | – | – | – | inactive | – | inactive | inactive | inactive | inactive | inactive
